Results taken from publication PMC7862700, “An all-to-all approach to the identification of sequence-specific readers for epigenetic DNA modifications on cytosine”.

What was measured:
Assay in all cases: DAPPL (digital affinity profiling via proximity ligation, sequencing); 10 mM Tris-HCl pH 7.5, 50 mM NaCl, 1 mM DTT, 4% glycerol, room temperature, 30 min; GST-TFs on glutathione beads, 16-mer random dsDNA library, 0.1% formaldehyde crosslink after washing; high values mean tight binding
Conditions in all cases: protein: recombinant; tags: N-terminal GST; dsDNA, one strand shown
ERF = target: T1, ERF (Homo sapiens, UniProt P50548 1-548)
T1 sequence: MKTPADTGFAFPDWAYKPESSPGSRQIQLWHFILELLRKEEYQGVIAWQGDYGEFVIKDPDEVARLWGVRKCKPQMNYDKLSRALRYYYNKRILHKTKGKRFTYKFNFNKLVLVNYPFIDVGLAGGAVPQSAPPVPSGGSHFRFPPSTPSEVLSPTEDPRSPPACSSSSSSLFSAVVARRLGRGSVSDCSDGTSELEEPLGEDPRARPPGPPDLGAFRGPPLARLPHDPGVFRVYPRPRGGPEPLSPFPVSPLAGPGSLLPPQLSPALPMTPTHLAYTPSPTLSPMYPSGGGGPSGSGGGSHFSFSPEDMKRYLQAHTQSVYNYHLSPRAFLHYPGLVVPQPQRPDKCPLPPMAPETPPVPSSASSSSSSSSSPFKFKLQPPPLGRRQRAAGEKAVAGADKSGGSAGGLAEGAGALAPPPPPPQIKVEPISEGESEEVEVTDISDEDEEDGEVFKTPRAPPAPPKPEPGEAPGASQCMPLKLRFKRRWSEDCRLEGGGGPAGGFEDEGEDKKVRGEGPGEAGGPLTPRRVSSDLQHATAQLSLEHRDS
In short: (§1)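 Yeast served to express human transcription factors as GST fusions, which were then captured on glutathione beads and labelled with DNA barcodes. Pooled with a tag-only sample, they were incubated with 200 nmole of a 16-mer random double-stranded DNA library for 30 min at room temperature in Tris/NaCl/DTT/glycerol buffer, washed, crosslinked with 0.1% formaldehyde, ligated by proximity, amplified by PCR and sequenced. Dividing each hexamer's read frequency for a factor by its frequency for the tag-only sample gives the binding signal.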

ETV3L = target: T2, ETV3L (Homo sapiens, UniProt Q6ZN32 1-361)
T2 sequence: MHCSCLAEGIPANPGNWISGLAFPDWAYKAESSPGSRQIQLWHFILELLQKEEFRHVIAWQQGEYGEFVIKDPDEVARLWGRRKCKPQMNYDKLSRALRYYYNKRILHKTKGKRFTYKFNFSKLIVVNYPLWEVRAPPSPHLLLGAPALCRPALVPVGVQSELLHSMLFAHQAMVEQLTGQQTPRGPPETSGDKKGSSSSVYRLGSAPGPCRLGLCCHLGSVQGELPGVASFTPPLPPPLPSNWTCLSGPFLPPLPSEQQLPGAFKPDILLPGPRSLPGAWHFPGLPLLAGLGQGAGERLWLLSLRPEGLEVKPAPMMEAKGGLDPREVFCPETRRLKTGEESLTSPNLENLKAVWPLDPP
In short: as §1

ETS2 = target: T3, ETS2 (Homo sapiens, UniProt P15036 1-469)
T3 sequence: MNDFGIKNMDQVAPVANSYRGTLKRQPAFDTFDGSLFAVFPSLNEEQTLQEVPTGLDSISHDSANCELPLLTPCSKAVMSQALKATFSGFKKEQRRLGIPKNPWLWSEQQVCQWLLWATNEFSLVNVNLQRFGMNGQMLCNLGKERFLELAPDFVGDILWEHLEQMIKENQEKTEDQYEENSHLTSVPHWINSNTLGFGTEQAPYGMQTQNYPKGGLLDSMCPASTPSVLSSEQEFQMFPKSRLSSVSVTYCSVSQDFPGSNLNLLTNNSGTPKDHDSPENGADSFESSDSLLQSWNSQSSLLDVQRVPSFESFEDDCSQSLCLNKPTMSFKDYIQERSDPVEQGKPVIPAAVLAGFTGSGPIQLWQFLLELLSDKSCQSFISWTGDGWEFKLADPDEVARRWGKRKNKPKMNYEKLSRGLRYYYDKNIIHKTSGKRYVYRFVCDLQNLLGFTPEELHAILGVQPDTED
In short: as §1

SPDEF = target: T4, SPDEF (Homo sapiens, UniProt O95238 1-335)
T4 sequence: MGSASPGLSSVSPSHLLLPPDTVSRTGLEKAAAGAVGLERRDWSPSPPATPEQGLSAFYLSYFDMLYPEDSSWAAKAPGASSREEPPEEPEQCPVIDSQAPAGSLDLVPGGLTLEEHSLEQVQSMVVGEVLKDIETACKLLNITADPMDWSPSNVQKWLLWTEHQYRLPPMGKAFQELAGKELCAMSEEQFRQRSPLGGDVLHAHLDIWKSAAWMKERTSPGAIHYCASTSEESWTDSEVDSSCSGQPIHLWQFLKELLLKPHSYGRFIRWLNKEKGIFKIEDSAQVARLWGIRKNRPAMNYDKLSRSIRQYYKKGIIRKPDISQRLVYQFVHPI
In short: as §1

ETV7 = target: T5, ETV7 (Homo sapiens, UniProt Q9Y603 1-341)
T5 sequence: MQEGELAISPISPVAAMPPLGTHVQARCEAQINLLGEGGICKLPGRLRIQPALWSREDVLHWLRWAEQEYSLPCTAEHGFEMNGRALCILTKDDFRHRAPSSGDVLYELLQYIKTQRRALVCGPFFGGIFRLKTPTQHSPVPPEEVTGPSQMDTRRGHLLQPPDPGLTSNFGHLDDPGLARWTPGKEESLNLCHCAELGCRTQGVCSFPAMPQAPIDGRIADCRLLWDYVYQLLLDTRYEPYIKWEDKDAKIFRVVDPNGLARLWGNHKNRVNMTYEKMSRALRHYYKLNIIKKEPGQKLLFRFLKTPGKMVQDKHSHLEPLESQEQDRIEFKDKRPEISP
In short: as §1

ELF5 = target: T6, ELF5 (Homo sapiens, UniProt Q9UKW6-2 1-255)
T6 sequence: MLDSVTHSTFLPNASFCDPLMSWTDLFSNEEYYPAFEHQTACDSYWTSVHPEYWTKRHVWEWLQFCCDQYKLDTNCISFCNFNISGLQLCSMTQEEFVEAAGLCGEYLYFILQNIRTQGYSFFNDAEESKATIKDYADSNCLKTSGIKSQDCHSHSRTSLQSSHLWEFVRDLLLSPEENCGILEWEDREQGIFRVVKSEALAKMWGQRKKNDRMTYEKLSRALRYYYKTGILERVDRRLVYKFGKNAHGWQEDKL
In short: as §1

ETV3 = target: T7, ETV3 (Homo sapiens, UniProt P41162-2 1-143)
T7 sequence: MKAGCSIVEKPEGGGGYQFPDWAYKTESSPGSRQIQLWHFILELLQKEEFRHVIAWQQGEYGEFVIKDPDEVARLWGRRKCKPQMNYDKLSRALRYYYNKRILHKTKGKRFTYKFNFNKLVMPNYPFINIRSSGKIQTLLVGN
In short: as §1

ETV6 = ETV6 (Homo sapiens, UniProt P41212 1-452)
In short: as §1

ETV6, sequence (P41212 whole entry): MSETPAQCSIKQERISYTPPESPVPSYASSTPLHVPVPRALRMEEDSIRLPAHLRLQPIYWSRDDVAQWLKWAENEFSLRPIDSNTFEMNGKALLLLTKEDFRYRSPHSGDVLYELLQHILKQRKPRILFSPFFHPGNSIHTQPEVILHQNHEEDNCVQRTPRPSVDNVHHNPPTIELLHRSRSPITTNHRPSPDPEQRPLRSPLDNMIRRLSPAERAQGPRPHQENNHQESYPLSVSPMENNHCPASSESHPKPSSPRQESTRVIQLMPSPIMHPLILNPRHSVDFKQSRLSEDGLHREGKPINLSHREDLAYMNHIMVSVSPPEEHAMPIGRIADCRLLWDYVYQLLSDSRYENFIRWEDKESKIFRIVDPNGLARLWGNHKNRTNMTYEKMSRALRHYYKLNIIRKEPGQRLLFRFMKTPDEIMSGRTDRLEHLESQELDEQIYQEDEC

Row | Sequence | binding signal (ERF) | binding signal (ETV3L) | binding signal (ETS2) | binding signal (SPDEF) | binding signal (ETV7) | binding signal (ELF5) | binding signal (ETV3) | binding signal (ETV6)
1 | TGTATC | 1.39 fold enrichment (6-mer frequency, TF over GST control) | 1.28 fold enrichment (6-mer frequency, TF over GST control) | 1.42 fold enrichment (6-mer frequency, TF over GST control) | 1.89 fold enrichment (6-mer frequency, TF over GST control) | 1.31 fold enrichment (6-mer frequency, TF over GST control) | 1.51 fold enrichment (6-mer frequency, TF over GST control) | 1.54 fold enrichment (6-mer frequency, TF over GST control) | 1.36 fold enrichment (6-mer frequency, TF over GST control)
2 | AATAGG | 1.21 fold enrichment (6-mer frequency, TF over GST control) | 1.12 fold enrichment (6-mer frequency, TF over GST control) | 1.16 fold enrichment (6-mer frequency, TF over GST control) | 1.22 fold enrichment (6-mer frequency, TF over GST control) | 1.27 fold enrichment (6-mer frequency, TF over GST control) | 1.19 fold enrichment (6-mer frequency, TF over GST control) | 1.15 fold enrichment (6-mer frequency, TF over GST control) | 1.27 fold enrichment (6-mer frequency, TF over GST control)
3 | GTAACT | 1.22 fold enrichment (6-mer frequency, TF over GST control) | 1.28 fold enrichment (6-mer frequency, TF over GST control) | 1.25 fold enrichment (6-mer frequency, TF over GST control) | 1.2 fold enrichment (6-mer frequency, TF over GST control) | 1.12 fold enrichment (6-mer frequency, TF over GST control) | 1.24 fold enrichment (6-mer frequency, TF over GST control) | 1.25 fold enrichment (6-mer frequency, TF over GST control) | 1.25 fold enrichment (6-mer frequency, TF over GST control)
4 | CCCTTT | 1.42 fold enrichment (6-mer frequency, TF over GST control) | 1.51 fold enrichment (6-mer frequency, TF over GST control) | 1.37 fold enrichment (6-mer frequency, TF over GST control) | 1.51 fold enrichment (6-mer frequency, TF over GST control) | 1.34 fold enrichment (6-mer frequency, TF over GST control) | 1.52 fold enrichment (6-mer frequency, TF over GST control) | 1.36 fold enrichment (6-mer frequency, TF over GST control) | 1.4 fold enrichment (6-mer frequency, TF over GST control)
5 | TTCGCG | 1.23 fold enrichment (6-mer frequency, TF over GST control) | 1.15 fold enrichment (6-mer frequency, TF over GST control) | 1.1 fold enrichment (6-mer frequency, TF over GST control) | 1.15 fold enrichment (6-mer frequency, TF over GST control) | 1.08 fold enrichment (6-mer frequency, TF over GST control) | 1.07 fold enrichment (6-mer frequency, TF over GST control) | 1.12 fold enrichment (6-mer frequency, TF over GST control) | 1.17 fold enrichment (6-mer frequency, TF over GST control)
6 | TATTTC | 1.86 fold enrichment (6-mer frequency, TF over GST control) | 2.06 fold enrichment (6-mer frequency, TF over GST control) | 2.23 fold enrichment (6-mer frequency, TF over GST control) | 2 fold enrichment (6-mer frequency, TF over GST control) | 2.2 fold enrichment (6-mer frequency, TF over GST control) | 2.66 fold enrichment (6-mer frequency, TF over GST control) | 2.23 fold enrichment (6-mer frequency, TF over GST control) | 2.54 fold enrichment (6-mer frequency, TF over GST control)
7 | GCCCCT | 1.27 fold enrichment (6-mer frequency, TF over GST control) | 1.3 fold enrichment (6-mer frequency, TF over GST control) | 1.27 fold enrichment (6-mer frequency, TF over GST control) | 1.37 fold enrichment (6-mer frequency, TF over GST control) | 1.22 fold enrichment (6-mer frequency, TF over GST control) | 1.2 fold enrichment (6-mer frequency, TF over GST control) | 1.23 fold enrichment (6-mer frequency, TF over GST control) | 1.23 fold enrichment (6-mer frequency, TF over GST control)
8 | GGACAT | 1.12 fold enrichment (6-mer frequency, TF over GST control) | 1.13 fold enrichment (6-mer frequency, TF over GST control) | 1.18 fold enrichment (6-mer frequency, TF over GST control) | 1.43 fold enrichment (6-mer frequency, TF over GST control) | 1.23 fold enrichment (6-mer frequency, TF over GST control) | 1.24 fold enrichment (6-mer frequency, TF over GST control) | 1.23 fold enrichment (6-mer frequency, TF over GST control) | 1.18 fold enrichment (6-mer frequency, TF over GST control)
